Assay outcomes deposited in PubChem BioAssay by National Center for Advancing Translational Sciences (NCATS).
TGFb SMAD3 inh: inhibitors of TGF-b signaling | HepG2 CAGA-GFP TGF-b/SMAD3 reporter, GFP fluorescence, 18 h; TGF-beta stimulated, 500 pg/mL final | Potency, µM (titrated, usually from 46.1 µM), for inactives: top-dose activity, negative = inhibition, hits mostly inhibitors | hit rate 1.2% among 410,000; note: potency is the fitted concentration of half-maximal effect; % is set by controls: 0 for no effect and ±100 for the full control effect; nearly all actives have a fitted effect of over 65% in size
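HEPG2 CAGA-GFP reporter cells (1000/well, DMEM with 1% FBS) received compounds, then recombinant TGF-beta at 500 pg/mL final for 18 hours at 37 degrees C. Per-cell GFP summed per well was normalised to unstimulated and stimulated DMSO controls before curve fitting.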
TDP1 inh: inhibitors of human tyrosyl-DNA phosphodiesterase TDP1; hit rate 0.28% among 350,000; Potency, µM (series often up to 130 µM), for the others: at the highest dose activity change, negative = inhibition, usual class: inhibitors; Q9NUW8; recombinant TDP1, AlphaScreen DNA substrate cleavage; note: potency is the fitted concentration of half-maximal effect; % is set by controls: 0 for no effect and ±100 for the full control effect; nearly all actives have a fitted effect of over 40% in size
Target sequence (Q9NUW8 whole entry, looked up): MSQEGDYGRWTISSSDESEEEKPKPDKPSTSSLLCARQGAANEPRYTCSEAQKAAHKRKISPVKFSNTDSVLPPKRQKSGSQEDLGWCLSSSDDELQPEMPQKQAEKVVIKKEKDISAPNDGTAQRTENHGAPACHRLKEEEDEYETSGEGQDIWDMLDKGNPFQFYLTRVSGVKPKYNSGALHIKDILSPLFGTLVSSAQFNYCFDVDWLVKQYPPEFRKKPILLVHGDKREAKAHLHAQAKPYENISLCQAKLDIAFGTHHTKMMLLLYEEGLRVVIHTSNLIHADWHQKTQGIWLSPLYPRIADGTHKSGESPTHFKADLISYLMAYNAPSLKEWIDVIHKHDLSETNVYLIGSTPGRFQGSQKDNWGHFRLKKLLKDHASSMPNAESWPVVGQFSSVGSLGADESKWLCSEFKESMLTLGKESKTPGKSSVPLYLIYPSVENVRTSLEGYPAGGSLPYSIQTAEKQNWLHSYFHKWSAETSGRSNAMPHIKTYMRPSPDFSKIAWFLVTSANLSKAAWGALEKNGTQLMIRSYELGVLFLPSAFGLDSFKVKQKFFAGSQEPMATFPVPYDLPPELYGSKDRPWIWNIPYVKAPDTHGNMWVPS
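Recombinant E. coli-expressed Tdp1 (1 nM) preincubated with compound 15 min at RT, then 5'-biotin/3'-phosphotyrosine-FITC DNA substrate (15 nM) added for 5 min. AlphaScreen beads (10 ug/ml) added, 10 min RT; tyrosine-FITC cleavage read as signal loss.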
TDP1 cell CPT: DT40-hTDP1 cell growth loss with CPT; Potency, µM (titrated, usually from 46.2 µM), without a hit: at the highest dose activity change, negative = growth inhibition, usual class: inhibitors; chicken DT40 Tdp1-/-;hTDP1 cells + 20 nM CPT, ATP luminescence, 48 h; hit rate 12% among 420,000; note: potency is the fitted concentration of half-maximal effect; % is set by controls: 0 for no effect and ±100 for the full control effect; nearly all actives have a fitted effect of over 55% in size
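Cell growth measured by CellTiter-Glo luminescence after a minimum 48 h, 37 C compound exposure with 20 nM CPT in Tdp1-knockout DT40 cells stably expressing hTDP1, seeded 400/well; qHTS titration format.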
HepG2 tox: HepG2 cytotoxicity, counter-screen for TGF-b inhibitors. HepG2 CAGA-GFP viability, ATP luminescence, 18 h. Potency, µM (top dose mostly 46.1 µM), for inactives: at the top dose activity change, negative = cytotoxicity, usual class: cytotoxic. hit rate 0.76% among 410,000. AID 588856; note: potency is the fitted concentration of half-maximal effect
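HepG2 CAGA-GFP cells (1000/well, DMEM with 1% FBS) received compound, then TGF-beta at 500 pg/mL final, and were incubated 18 hours at 37 degrees C. Viability was read by CellTiter-Glo luminescence. Media-only wells were set as complete cell-killing and DMSO as no toxicity.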
IL1B secr inh: inflammasome signaling inhibition, IL-1 beta readout | THP-1 LPS/ATP IL-1B secretion, AlphaLISA, 16 h; active compounds read low | activity change, % at 57.5 µM | hit rate 4.7% among 360,000; in the data active = activity change below about -50%; inconclusive = mostly about -30% to -49%; note: % is set by controls: 0 for no effect and ±100 for the full control effect
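THP-1 cells pretreated 1 hr with compounds (up to 57.5 uM final), then stimulated with LPS (250 ng/mL final) plus ATP (1.25 mM final); secreted IL-1B measured by AlphaLISA after 16 hr, decreased signal indicating inhibition.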
TDP1 cell noCPT: qHTS for Inhibitors of human tyrosyl-DNA phosphodiesterase 1 (TDP1): qHTS in cells in absence of CPT | AID 686978, 2013 | hit rate 15% among 420,000 | DT40 Tdp1-/- hTDP1 cells, no CPT, ATP luminescence, 48 h | Potency, µM (highest dose often 46.2 µM), inactives show at the top dose activity change, negative = growth inhibition, actives largely listed as inhibitors; note: potency is the fitted concentration of half-maximal effect; % is set by controls: 0 for no effect and ±100 for the full control effect; nearly all actives have a fitted effect of over 55% in size
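Chicken DT40 Tdp1-/- cells stably complemented with human TDP1 were seeded at 400 cells/well with DMSO in place of 20 nM camptothecin. After compound pinning, cells grew at least 48 hr at 37 °C; viability read by CellTiter-Glo luminescence.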
* = called active by the depositor. Only some compounds are listed: those with a hit (about 18% of all), similar ones and a draw of the others. Unless noted, calls come from the whole dose curve; as a rule, active = well fitted curve in the direction sought with a large enough effect; inconclusive = small, poorly fitted or top-dose-only effect, or another doubt; inactive = no such curve, though single readings can be large; an effect the other way counts as inactive or inconclusive.

How did O=C(Nc1cc(Cl)ccc1Cl)N1CCN(C(=O)Nc2cc(Cl)ccc2Cl)CC1 do in these assays?
TGFb SMAD3 inh: -13.1%; TDP1 cell CPT: inconclusive; HepG2 tox: -9.1%; IL1B secr inh: 8.9; TDP1 cell noCPT: inconclusive

Results for N#Cc1cccc(CN2CCC(=O)N([C@H](CO)Cc3ccccc3)CC2)c1 ?
TGFb SMAD3 inh: 16.2%; TDP1 cell CPT: -3.1%; HepG2 tox: 5.6%; IL1B secr inh: 11.3; TDP1 cell noCPT: -6.6%

What do the screens show for `CCCCOC(=O)C(C#N)c1nc2ccccc2nc1N1CCOCC1` (configuration not stated)?
TGFb SMAD3 inh: -18.4%; TDP1 inh: 9.5%; TDP1 cell CPT: inconclusive; HepG2 tox: 2.4%; IL1B secr inh: inconclusive; TDP1 cell noCPT: inconclusive

What do the screens show for `COc1cc(OC)c(/C=C/c2cc(/C=C/c3c(OC)cc(OC)cc3OC)[n+](C)c3ccccc23)c(OC)c1`?
TGFb SMAD3 inh: inconclusive; TDP1 cell CPT: 1.58µM*; HepG2 tox: -44.8%; TDP1 cell noCPT: 1.12µM*

Results for CCn1c2ccccc2c2cc(/C=N/NC(=O)c3ccc(O)cc3)ccc21 ?
TGFb SMAD3 inh: inconclusive; TDP1 inh: 0.6%; TDP1 cell CPT: 23.1µM*; HepG2 tox: 10.2%; IL1B secr inh: -13.8; TDP1 cell noCPT: 25.9µM*

How did O=[N+]([O-])c1ccc(NCCCNS(=O)(=O)c2ccc(Cl)cc2)c(Cl)c1 do in these assays?
TGFb SMAD3 inh: -24.7%; TDP1 inh: 3.9%; TDP1 cell CPT: 20.6µM*; HepG2 tox: -23.8%; IL1B secr inh: 1.1; TDP1 cell noCPT: 20.6µM*

What do the screens show for `COC(=O)C[C@H]1CC[C@H](NC(=O)Nc2ccccc2OC)[C@@H](CO)O1`?
TDP1 cell CPT: -3.1%; IL1B secr inh: -10.0; TDP1 cell noCPT: -8.2%

Results for COc1ccc(Cc2nnc(SCC(=O)Nc3c(C)cccc3C)[nH]c2=O)cc1 ?
TGFb SMAD3 inh: -6.9%; TDP1 inh: 0.8%; TDP1 cell CPT: inconclusive; HepG2 tox: -23.1%; IL1B secr inh: 6.6; TDP1 cell noCPT: 9.2µM*

What do the screens show for `O=C(NCCc1ccco1)C(=O)NCC1OCCCN1S(=O)(=O)c1ccc(F)cc1` (configuration not stated)?
TGFb SMAD3 inh: -1.5%; TDP1 inh: 2.5%; TDP1 cell CPT: -24.2%; HepG2 tox: -35.4%; IL1B secr inh: -7.0; TDP1 cell noCPT: 14.6%

What do the screens show for `CC(=O)c1ccc(COC(=O)c2cc3ccccc3oc2=O)cc1`?
TGFb SMAD3 inh: -16.0%; TDP1 cell CPT: 13.9%; HepG2 tox: -12.8%; IL1B secr inh: -3.1; TDP1 cell noCPT: 21.7%

What do the screens show for `Cc1cccc(NCc2cc(Cl)cc(Cl)c2O)n1`?
TGFb SMAD3 inh: -21.9%; TDP1 inh: 0.0%; TDP1 cell CPT: -7.9%; HepG2 tox: -30.2%; IL1B secr inh: -50.5*; TDP1 cell noCPT: -0.3%

How did CC(OC(=O)c1ccc(-c2ccc([N+](=O)[O-])cc2)o1)C(=O)NC(N)=O (configuration not stated) do in these assays?
TGFb SMAD3 inh: inconclusive; TDP1 cell CPT: -11.0%; HepG2 tox: -14.2%; IL1B secr inh: 12.6; TDP1 cell noCPT: -20.0%

What do the screens show for `COc1ccc(-c2cc(C(=O)N3CCCCCC3)c3cc(C)ccc3n2)cc1`?
TGFb SMAD3 inh: -11.3%; TDP1 inh: 1.3%; TDP1 cell CPT: inconclusive; HepG2 tox: 2.5%; IL1B secr inh: -3.2; TDP1 cell noCPT: inconclusive

How did Cc1sc(NC(=O)c2cc(-c3ccccc3)nc3ccccc23)c(C(N)=O)c1C do in these assays?
TGFb SMAD3 inh: inconclusive; TDP1 inh: 0.6%; TDP1 cell CPT: 14.6µM*; HepG2 tox: -30.1%; IL1B secr inh: -25.1; TDP1 cell noCPT: 18.4µM*

How did O=C(CN1CCc2ccccc2C1)NC1CCCC1 do in these assays?
TGFb SMAD3 inh: -3.5%; TDP1 inh: -1.2%; TDP1 cell CPT: -2.5%; HepG2 tox: -0.4%; IL1B secr inh: 5.3; TDP1 cell noCPT: 3.3%

What do the screens show for `COc1ccccc1NC(=O)c1ccc2c(Cl)c3c(nc2c1)CCCC3`?
TGFb SMAD3 inh: 3.4%; TDP1 inh: 2.3%; TDP1 cell CPT: 0.3%; HepG2 tox: 2.8%; TDP1 cell noCPT: -2.0%

Results for COCCn1c(SCc2ccc(OC)c(F)c2)nnc1-c1ccncc1 ?
TGFb SMAD3 inh: -4.6%; TDP1 inh: 12.1%; TDP1 cell CPT: -2.3%; HepG2 tox: -4.4%; IL1B secr inh: -16.3; TDP1 cell noCPT: -13.5%

What do the screens show for `CCCNc1ccc(-c2nc(-c3ccco3)no2)cc1[N+](=O)[O-]`?
TGFb SMAD3 inh: -1.2%; TDP1 inh: 0.0%; TDP1 cell CPT: -3.0%; HepG2 tox: -2.2%; TDP1 cell noCPT: -26.2%

Results for COc1ccc2cc(C(=O)N3CCN(c4ccc(F)cc4)CC3)[nH]c2c1 ?
TGFb SMAD3 inh: 0.7%; TDP1 cell CPT: -14.8%; HepG2 tox: -0.9%; IL1B secr inh: 26.6; TDP1 cell noCPT: -16.2%

What do the screens show for `Cc1ccc(S/C(=N/S(=O)(=O)c2ccc(Cl)cc2)c2ccccc2)cc1`?
TGFb SMAD3 inh: 5.6%; TDP1 inh: -15.1%; TDP1 cell CPT: 11.2µM*; HepG2 tox: -21.9%; TDP1 cell noCPT: 10µM*

How did CC1=NN2C(=N)/C(=C\c3cc(C)n(Cc4ccccc4)c3C)C(=O)N=C2S1 do in these assays?
TGFb SMAD3 inh: 8.2%; TDP1 inh: 4.8%; TDP1 cell CPT: -7.4%; HepG2 tox: -14.6%; IL1B secr inh: -5.6; TDP1 cell noCPT: 25.9µM*

Results for COC(=O)c1ccc(NC(=O)CCc2c(C)nc3c(c(C)nn3C(C)(C)C)c2C)cc1 ?
TGFb SMAD3 inh: 15.8µM*; TDP1 inh: 5.1%; TDP1 cell CPT: inconclusive; HepG2 tox: -47.1%; TDP1 cell noCPT: 18.4µM*

Results for C=CCn1c(O)c(N=Nc2nc3ccccc3c(=O)n2-c2ccccc2)c2ccccc21 ?
TGFb SMAD3 inh: -6.4%; TDP1 inh: 0.0%; TDP1 cell CPT: -29.5%; HepG2 tox: 3.0%; IL1B secr inh: 23.8; TDP1 cell noCPT: 11.6µM*

What do the screens show for `CCOc1cc(C(=O)Nc2ccc(NC(C)=O)cc2)ccc1OCC(=O)N1CCCCC1`?
TGFb SMAD3 inh: 3.0%; TDP1 inh: 0.0%; TDP1 cell CPT: -5.8%; HepG2 tox: 3.8%; IL1B secr inh: -0.4; TDP1 cell noCPT: inconclusive
